Measurements as given in PubChem BioAssay (NCI).
Where “and” joins values, the source holds several entries; their conditions need not be identical. Equal values may be shown once. Compounds without any hit were thinned out: in the full panel of roughly 83,000, 20% have a hit.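 Results are percent growth after 48 hours of single-concentration exposure. 100 means growth as in untreated cells, lower positive values show inhibition; negative values down to -100 show cell death.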 Calls of active or inactive are those of the source. The calls were made as follows: active = growth percent below 10; inactive = the rest.

Key:
Experiment in all cases: NCI-60 one-dose screen, 48 h (100 = growth as untreated, 0 = no growth, -100 = all killed)
SK-MEL-2 melanoma = tested on: SK-MEL-2 melanoma
EKVX NSCLC = tested on: EKVX NSCLC
SN12C renal = conditions: 10 µM unless noted
UO-31 renal = tested on: UO-31 renal
TK-10 renal = tested on: TK-10 renal
ACHN renal = tested on: ACHN renal
CAKI-1 renal = tested on: CAKI-1 renal
A498 renal = tested on: A498 renal
HL-60(TB) leukemia = conditions: 10 µM unless noted
CCRF-CEM leukemia = tested on: CCRF-CEM leukemia
MOLT-4 leukemia = conditions: 10 µM unless noted
SR leukemia = tested on: SR leukemia
RPMI-8226 leukemia = tested on: RPMI-8226 leukemia
OVCAR-8 ovarian = conditions: 10 µM unless noted
OVCAR-5 ovarian = tested on: OVCAR-5 ovarian
OVCAR-4 ovarian = conditions: 10 µM unless noted
SK-OV-3 ovarian = tested on: SK-OV-3 ovarian
IGROV1 ovarian = tested on: IGROV1 ovarian
OVCAR-3 ovarian = tested on: OVCAR-3 ovarian
HS 578T breast = tested on: HS 578T breast

Measured: growth

CC[C@H](C)[C@H](NC(=O)c1cnccn1)C(=O)N(C)[C@H](C[C@@H](OC(C)=O)c1nc(C(=O)N[C@@H](Cc2ccccc2)C[C@H](C)C(=O)OC)cs1)C(C)C
inactive: SK-MEL-2 melanoma; 10 µM unless noted 31.3% | EKVX NSCLC; 10 µM unless noted 43.9% | SN12C renal 43.6% | UO-31 renal; 10 µM unless noted 40.7% | TK-10 renal; 10 µM unless noted 48.2% | ACHN renal; 10 µM unless noted 45.3% | CAKI-1 renal; 10 µM unless noted 29.4% | CCRF-CEM leukemia; 10 µM unless noted 12% | MOLT-4 leukemia 17.9% | SR leukemia; 10 µM unless noted 15.9% | RPMI-8226 leukemia; 10 µM unless noted 22.5% | OVCAR-8 ovarian 15.2% | OVCAR-5 ovarian; 10 µM unless noted 42.4% | OVCAR-4 ovarian 45.9% | SK-OV-3 ovarian; 10 µM unless noted 20.6% | IGROV1 ovarian; 10 µM unless noted 32% | HS 578T breast; 10 µM unless noted 11.9%
active: A498 renal; 10 µM unless noted -7.33% | HL-60(TB) leukemia -43.7% | OVCAR-3 ovarian; 10 µM unless noted -10.2%

CN1CCN(c2ccc(Cl)cc2)CC1
active: ACHN renal; 10 µM unless noted -11.9%
inactive: SK-MEL-2 melanoma; 10 µM unless noted 18.1% | EKVX NSCLC; 10 µM unless noted 107% | SN12C renal 90.7% | UO-31 renal; 10 µM unless noted 86.1% | TK-10 renal; 10 µM unless noted 102% | CAKI-1 renal; 10 µM unless noted 24.1% | A498 renal; 10 µM unless noted 97% | HL-60(TB) leukemia 48.7% | CCRF-CEM leukemia; 10 µM unless noted 87.3% | MOLT-4 leukemia 75.6% | SR leukemia; 10 µM unless noted 56.2% | RPMI-8226 leukemia; 10 µM unless noted 110% | OVCAR-8 ovarian 72.5% | OVCAR-5 ovarian; 10 µM unless noted 80.5% | OVCAR-4 ovarian 98.6% | SK-OV-3 ovarian; 10 µM unless noted 103% | IGROV1 ovarian; 10 µM unless noted 68% | OVCAR-3 ovarian; 10 µM unless noted 125% | HS 578T breast; 10 µM unless noted 101%

CN(C)c1ccc(N)cc1
inactive: SK-MEL-2 melanoma; 10 µM unless noted 94.2% and 71.7% | EKVX NSCLC; 10 µM unless noted 96.2% and 32.4% | SN12C renal 96.2% and 64.7% | UO-31 renal; 10 µM unless noted 75% | TK-10 renal; 10 µM unless noted 117% and 26.5% | ACHN renal; 10 µM unless noted 99.5% and 64.9% | CAKI-1 renal; 10 µM unless noted 78.2% | A498 renal; 10 µM unless noted 108% and 62.7% | HL-60(TB) leukemia 95.1% and 38.5% | CCRF-CEM leukemia; 10 µM unless noted 87.5% and 36% | MOLT-4 leukemia 100% and 63.4% | SR leukemia; 10 µM unless noted 99% and 33.6% | RPMI-8226 leukemia; 10 µM unless noted 93.6% and 21% | OVCAR-8 ovarian 93.7% and 30.2% | OVCAR-5 ovarian; 10 µM unless noted 112% and 89.5% | OVCAR-4 ovarian 97.6% and 39.6% | SK-OV-3 ovarian; 10 µM unless noted 90% and 70.4% | IGROV1 ovarian; 10 µM unless noted 94.5% and 61.8% | OVCAR-3 ovarian; 10 µM unless noted 106% and 32.4% | HS 578T breast; 10 µM unless noted 100% and 54.5%

COC(=O)C12C3C4C1C1C2C3C41NC(=O)c1csc([C@@H](C[C@H](C(C)C)N(C)C(=O)[C@@H](NC(=O)[C@H]2CCCCN2C)C2CC2)OC(C)=O)n1 (stereo partly specified)
active: A498 renal; 10 µM unless noted -3.52% | HL-60(TB) leukemia -37.4% | SK-OV-3 ovarian; 10 µM unless noted 7.71% | OVCAR-3 ovarian; 10 µM unless noted -4.31%
inactive: SK-MEL-2 melanoma; 10 µM unless noted 19.1% | EKVX NSCLC; 10 µM unless noted 60.2% | SN12C renal 31.1% | UO-31 renal; 10 µM unless noted 45.6% | TK-10 renal; 10 µM unless noted 41.2% | ACHN renal; 10 µM unless noted 36.4% | CAKI-1 renal; 10 µM unless noted 38.1% | CCRF-CEM leukemia; 10 µM unless noted 16.5% | MOLT-4 leukemia 19.2% | SR leukemia; 10 µM unless noted 19.1% | RPMI-8226 leukemia; 10 µM unless noted 21.7% | OVCAR-8 ovarian 18.9% | OVCAR-5 ovarian; 10 µM unless noted 31.6% | OVCAR-4 ovarian 49.9% | IGROV1 ovarian; 10 µM unless noted 32.7% | HS 578T breast; 10 µM unless noted 28.1%

O=C(O)CCCc1ccc(N(CCCl)CCCl)cc1
active: ACHN renal; 75 µM -12.3% | CAKI-1 renal; 75 µM -12.5% | CCRF-CEM leukemia; 75 µM -7.66% | SR leukemia; 75 µM 5.82% | RPMI-8226 leukemia; 75 µM 7.4% | HS 578T breast; 75 µM -4.49%
inactive: SK-MEL-2 melanoma; 10 µM 102% and 109% | SK-MEL-2 melanoma; 75 µM 100% | EKVX NSCLC; 10 µM 101% | EKVX NSCLC; 75 µM 82.2% | UO-31 renal; 10 µM 83.4% and 89.5% | UO-31 renal; 75 µM 28.8% | TK-10 renal; 10 µM 102% | TK-10 renal; 75 µM 84.6% | ACHN renal; 10 µM 72.4% and 38.8% | CAKI-1 renal; 10 µM 57.9% and 34.2% | A498 renal; 10 µM 115% and 99.6% | A498 renal; 75 µM 68.5% | CCRF-CEM leukemia; 10 µM 71.9% and 46.6% | SR leukemia; 10 µM 44.8% and 19.5% | RPMI-8226 leukemia; 10 µM 84.4% and 90.7% | OVCAR-8 ovarian 87.5% | OVCAR-5 ovarian; 10 µM 97.7% and 81.1% | OVCAR-5 ovarian; 75 µM 66.4% | SK-OV-3 ovarian; 10 µM 101% and 108% | SK-OV-3 ovarian; 75 µM 59.8% | IGROV1 ovarian; 10 µM 80.2% | IGROV1 ovarian; 75 µM 50.9% | OVCAR-3 ovarian; 10 µM 111% and 108% | OVCAR-3 ovarian; 75 µM 18.9% | HS 578T breast; 10 µM 120% and 113%

CCC1(NC(=O)c2cc(F)c(F)c(F)c2F)C(=O)NC(=O)N(C(C)C)C1=O (stereo unspecified)
active: HL-60(TB) leukemia -22.6% | SR leukemia; 10 µM unless noted -18.6% | IGROV1 ovarian; 10 µM unless noted -56.8%
inactive: SK-MEL-2 melanoma; 10 µM unless noted 68.4% | EKVX NSCLC; 10 µM unless noted 93.1% | SN12C renal 81.7% | UO-31 renal; 10 µM unless noted 68.2% | TK-10 renal; 10 µM unless noted 123% | ACHN renal; 10 µM unless noted 96.6% | CAKI-1 renal; 10 µM unless noted 93.6% | A498 renal; 10 µM unless noted 98.2% | CCRF-CEM leukemia; 10 µM unless noted 87.3% | MOLT-4 leukemia 55% | RPMI-8226 leukemia; 10 µM unless noted 107% | OVCAR-8 ovarian 79.4% | OVCAR-5 ovarian; 10 µM unless noted 109% | OVCAR-4 ovarian 84.6% | SK-OV-3 ovarian; 10 µM unless noted 150% | OVCAR-3 ovarian; 10 µM unless noted 138% | HS 578T breast; 10 µM unless noted 28.3%
